Measurements from PubChem BioAssay AID1159580 (chemical genetic matrix, 2015).
In all, about 5,500 compounds went through this assay and about 2,000 (36%) were called active. Another 18% or so got no clear call; they are omitted. Cut-off read from the data, not from the text of the source: active = normalized growth mostly below about 0.91 (no sharp cut-off); inconclusive = no clear call, values can overlap the other calls; inactive = mostly above about 0.92. The list shows a part of the results.

Experiment: chemical genetic growth profiling, strain panel (AID 1159580);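 note: tested at 20 µM; growth read once vehicle control cultures reached saturation at 30 °C; 1 = growth at the plate median or of vehicle wells; lower values mean less growth of the strain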
Conditions: S. cerevisiae deletion strains, growth OD

Measured: normalized growth

CCCN1CCC[C@@H]2Cc3nc(N)ncc3C[C@H]21
inactive: locus YAL013W, strain DEP1, hits give low values 1.02 | locus YAL040C, strain CLN3, hits give low values 1.01 | locus YCL061C, strain MRC1 (second series), hits give low values 1.01 | locus YDR363W, strain ESC2, hits give low values 0.999 | locus YER002W, strain NOP16, hits give low values 1.02 | locus YMR307W, strain GAS1, hits give low values 0.995 | locus YNL128W, strain TEP1, hits give low values 1.01 | locus YNL175C, strain NOP13, hits give low values 1.02 | locus YNL197C, strain WHI3, hits give low values 1.01 | locus YNL224C, strain SQS1, hits give low values 1.01 | locus YNL322C, strain KRE1, hits give low values 0.999 | locus YOR083W, strain WHI5 (second series), hits give low values 1.01 | locus YPL241C, strain CIN2, hits give low values 1
